Among the test systems are DU-145 prostate; K-562 leukemia; MALME-3M melanoma; MDA-MB-231 breast; RXF 393 renal; SF-268 CNS; SF-295 CNS; SF-539 CNS; UACC-257 melanoma; M14 melanoma; HCT-15 colon; HT29 colon; SNB-75 CNS; SNB-19 CNS; U251 CNS; PC-3 prostate; SK-MEL-5 melanoma; UACC-62 melanoma; LOX IMVI melanoma; SK-MEL-28 melanoma.
Assay in all cases: NCI-60 one-dose screen, 48 h (100 = growth as untreated, 0 = no growth, -100 = all killed)
Holding throughout (settings): 10 µM unless noted

The structures appear in SMILES notation. About 83,000 compounds went through this panel and 20% of them were active in at least one assay; those are over-represented in the sample as a whole.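 Assay: single dose, 48 h. Readout: percent growth (0 = no net growth; negative = cell death). Active: <10.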 Unmarked numbers belong to inactive results. The source made the active and inactive calls.

On to `CCN1C(=O)N(CC)C2C1NN=c1s/c(=C\c3ccc[nH]3)c(=O)n12` (stereo not given), for which the growth in the assay on DU-145 prostate is -11.9% (active); in the assay with K-562 leukemia, 10.2%; with MALME-3M melanoma, 34.5%; in the assay with MDA-MB-231 breast it was 30.6%; in the assay on RXF 393 renal, -26.6% (active); in the assay with SF-268 CNS, 44.6%. The growth in the assay with SF-295 CNS is 12.4%; in the assay on SF-539 CNS, -21.5% (active); in the assay on UACC-257 melanoma, 46.7%; with M14 melanoma, -5.38% (active); in the assay on HCT-15 colon it was 24.4%; in the assay with HT29 colon, -10.4% (active). For the same compound, the growth in the assay with SNB-75 CNS was -23.6% (active); in the assay on SNB-19 CNS, 24.9%; with U251 CNS it was 9.08% (active); with PC-3 prostate, 19.6%; in the assay with SK-MEL-5 melanoma it was 30%; in the assay on UACC-62 melanoma, 25.7%. The figures for the growth in the assay with LOX IMVI melanoma and with SK-MEL-28 melanoma were 43% and 46%, respectively.

As to `NC(=O)c1c(NC(=O)c2cccs2)sc2c1CCC(=O)C2`, the growth in the assay on DU-145 prostate is 80.3%; in the assay on K-562 leukemia it was 10.3%; in the assay with MALME-3M melanoma, 67%; in the assay on MDA-MB-231 breast, 26.1%; in the assay on RXF 393 renal it was 46.4%; with SF-268 CNS it was 30.3%. Besides, the growth was 86.9% in the assay on SF-295 CNS; -3.38% (active) in the assay with SF-539 CNS; 63.7% in the assay on UACC-257 melanoma; 26.1% in the assay with M14 melanoma; 16.2% with HCT-15 colon; 46.3% with HT29 colon. Further, the growth was 28.3% with SNB-75 CNS; 40.2% in the assay on SNB-19 CNS; 14.9% with U251 CNS; 10.5% in the assay on PC-3 prostate; 71.5% in the assay with SK-MEL-5 melanoma; 4.69% (active) with UACC-62 melanoma. In addition, the growth is 30.3% in the assay with LOX IMVI melanoma and 50.7% in the assay with SK-MEL-28 melanoma.

In the case of `CN(C)c1ccc(-c2ccc3c(c2)c(-c2ccccc2)nc(=O)n3C)cn1`, the growth in the assay on DU-145 prostate is 69.7%; in the assay on K-562 leukemia, 3.37% (active); with MALME-3M melanoma, 62.6%; in the assay on MDA-MB-231 breast, 50.4%; with RXF 393 renal, 61.3%; with SF-268 CNS it was 46.2%. The growth in the assay on SF-295 CNS is 31.3%; in the assay on SF-539 CNS, 14.2%; in the assay with UACC-257 melanoma, 57.5%; with M14 melanoma it was 20.7%; in the assay with HCT-15 colon, 30.4%; in the assay with HT29 colon, 11.7%. Besides, the growth is 27.8% in the assay with SNB-75 CNS; 34.3% in the assay with SNB-19 CNS; 30.4% in the assay with U251 CNS; -42.8% (active) in the assay on PC-3 prostate; 22% with SK-MEL-5 melanoma; 25.2% in the assay on UACC-62 melanoma. Besides, the growth with LOX IMVI melanoma is 34.3%; in the assay with SK-MEL-28 melanoma it was 55.2%.

Take `N#Cc1cccc(C2C3=C(COC3=O)N(CCO)c3cc4c(cc32)CCC4)c1` (stereo not given): the growth with DU-145 prostate was 3.87% (active); with K-562 leukemia, 8.48% (active); in the assay with MALME-3M melanoma, 48.2%; in the assay on MDA-MB-231 breast, 32.4%; in the assay on RXF 393 renal, 35.5%; with SF-268 CNS, 30.4%. The growth in the assay with SF-295 CNS is -7.01% (active); in the assay on SF-539 CNS, -10.1% (active); in the assay on UACC-257 melanoma, 69.4%; in the assay on M14 melanoma, 2.59% (active); in the assay on HCT-15 colon it was 9.99% (active); in the assay on HT29 colon it was 4.8% (active). Further, the growth in the assay with SNB-75 CNS was 43.8%; in the assay on SNB-19 CNS, 23%; in the assay on U251 CNS, 14.6%; in the assay with PC-3 prostate, 22.9%; with SK-MEL-5 melanoma, -3.37% (active); with UACC-62 melanoma, 45.6%. Also, the growth with LOX IMVI melanoma was 19%; in the assay with SK-MEL-28 melanoma, 51.2%.

`O=C(CC(=O)Nc1cccc(C(=O)O)c1)Nc1cccc(C(=O)O)c1`: the growth in the assay with DU-145 prostate was 121%; in the assay with K-562 leukemia it was 111%; with MALME-3M melanoma, 104%; in the assay on MDA-MB-231 breast it was 104%; in the assay on RXF 393 renal, 111%; in the assay with SF-268 CNS, 104%. Moreover, the growth with SF-295 CNS is 106%; with SF-539 CNS, 90.5%; with UACC-257 melanoma, 97.7%; in the assay on M14 melanoma, 96.6%; in the assay with HCT-15 colon, 106%; in the assay with HT29 colon, 97.6%. The growth was 73.3% in the assay on SNB-75 CNS; 102% in the assay with SNB-19 CNS; 104% in the assay on U251 CNS; 92.5% in the assay with PC-3 prostate; 100% with SK-MEL-5 melanoma; 94.6% in the assay with UACC-62 melanoma. Besides, the growth is 103% with LOX IMVI melanoma and 100% with SK-MEL-28 melanoma.

As to `C[C@H](CCCC(=O)NCC#CCN1CCN(C)CC1)[C@H]1CC[C@H]2[C@@H]3CC[C@@H]4CC(=O)CC[C@]4(C)[C@H]3CC[C@]12C`, the growth in the assay with DU-145 prostate is 102%; with K-562 leukemia, 57.9%; with MALME-3M melanoma it was 65.7%; in the assay on MDA-MB-231 breast, 102%; with RXF 393 renal, 86.3%; in the assay on SF-268 CNS, 95.5%. Besides, the growth with SF-295 CNS was 106%; with SF-539 CNS, 78.6%; in the assay on UACC-257 melanoma, 96.3%; in the assay with M14 melanoma, 85.1%; in the assay with HCT-15 colon, 78.6%; in the assay on HT29 colon, 32.2%. In addition, the growth with SNB-75 CNS was 89.8%; in the assay with SNB-19 CNS it was 102%; in the assay with U251 CNS, 88%; in the assay with PC-3 prostate it was 77.1%; with SK-MEL-5 melanoma it was 90.7%; in the assay with UACC-62 melanoma, 97.7%. Besides, the growth with LOX IMVI melanoma was 86.7%; in the assay with SK-MEL-28 melanoma, 89.3%.

Regarding `O=C(CCSc1nnc2n(Cc3ccccc3)c(=O)c3c4c(sc3n12)CCCC4)N1CCN(c2ccccc2)CC1`, the growth was 111% in the assay on DU-145 prostate; 113% in the assay on K-562 leukemia; 95.4% in the assay on MALME-3M melanoma; 109% with MDA-MB-231 breast; 108% in the assay on RXF 393 renal; 93% with SF-268 CNS. Also, the growth is 96% in the assay on SF-295 CNS; 100% in the assay on SF-539 CNS; 101% in the assay with UACC-257 melanoma; 96.2% in the assay with M14 melanoma; 96.9% in the assay on HCT-15 colon; 93.7% in the assay on HT29 colon. The growth with SNB-75 CNS was 93.5%; in the assay with SNB-19 CNS it was 99.8%; in the assay on U251 CNS it was 106%; in the assay on PC-3 prostate, 102%; in the assay with SK-MEL-5 melanoma, 99.9%; in the assay on UACC-62 melanoma, 108%. Also, the growth in the assay with LOX IMVI melanoma is 100%; in the assay on SK-MEL-28 melanoma, 87.4%.

The values are drawn from PubChem BioAssay (NCI).
